PubChem BioAssay (NCI)
About 83,000 compounds went through this panel and 20% of them were active in at least one assay; those are over-represented in the sample as a whole.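 Percent growth is the endpoint: 0 to 100 indicates growth inhibition (40 means 60% inhibition), 0 means no net growth, and negative values indicate cell death.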 Values without a mark were called inactive. The calls were made as follows: active = growth percent below 10; inactive = the rest.

These compounds were tested on SNB-19 CNS (assay: NCI-60 one-dose screen, 48 h (100 = growth as untreated, 0 = no growth, -100 = all killed)). Conditions: 10 µM unless noted.

SMILES | growth [%]
COc1ccc(C=Nc2c(C(=O)Nc3cccc(Cl)c3C)sc3nc(C)c(C(=O)/C=C/c4ccc(OC)cc4)cc23)cc1 | 11.7
CCOC(=O)CNC1=C(Cl)C(=O)N(Cc2ccc(Cl)cc2)C1=O | 98.6
COc1ccc(/C=C(\C(=O)NCc2cccnc2)S(=O)(=O)c2ccccc2)cc1OC | 38.4
COc1cc2c(c(OC)c1OC)CCC(c1cccc(C(=O)Nc3ccc(Br)cc3)c1)O2 (stereo not given) | 65.8
Nc1cc(-c2ccc(Cl)cc2)nn1-c1nnc(/C=C/c2ccco2)c(=O)[nH]1 | 57.8
N#C/C(=C\c1ccc(-c2cccc(Cl)c2)o1)C(=O)Nc1ncc(Cc2ccc(Cl)cc2)s1 | 77.4
CCOC(=O)c1c(C)nc2c(c1N)C(=O)C(=O)N2Cc1ccc(OC)cc1 | 80
c1csc(-c2cn3nc(-c4c[nH]c5ccccc45)sc3n2)c1 | 28.7
FC(F)(F)c1[nH]ncc1-c1nc2ccc3[nH]ncc3c2c2c1CCCC2 | 17.7
COc1cc(-c2nccc3[nH]c(-c4cccc5[nH]ccc45)nc23)cc(OC)c1OC | 49.1
COc1ccc2[nH]cc(-c3nonc3-c3c[nH]c4ccc(Br)cc34)c2c1 | 62.9
CC(=O)c1c(Nc2cccc(F)c2)[nH]c2c(Cl)cc(Cl)c(Cl)c2c1=O | 16.6
CCOC(=O)NC(=S)n1oc(=O)c2ccccc21 | 104
O=S(Nc1ccccc1)c1ccc(Cl)cc1 (stereo not given) | 96.8
Nc1c(Br)cc2c(c1Br)Cc1cc([N+](=O)[O-])ccc1-2 | 94.5
CCCN(CCSSCCNc1nc(N(C)O)nc(N(C)O)n1)c1nc(N(C)O)nc(N(C)O)n1 | 44.7
COC(=O)c1sccc1-c1cc(O)c(C(=O)Nc2ccccc2)s1 | 107
N#Cc1c(-c2ccc(Cl)cc2)nc(NN=Cc2ccc[nH]2)nc1N1CCOCC1 | 74.2
Clc1ccc(-c2nc(C(Cl)Cl)nc3cc(-c4ccccc4)nn23)cc1 | 25.2
C/C(=N\Nc1ccccc1)c1ccc(NC2=CC(=O)c3ccccc3C2=O)cc1 | 85.7

SMILES | growth [%]
COc1ccc(/C=C(/C(=O)N2CCNCC2)c2cc(OC)c(OC)c(OC)c2)cc1O | 38.4
CCN(CC)CCCC(Cc1ccccc1)Nc1c2ccc(Cl)cc2nc2ccc(OC)cc12 (stereo not given) | 34.7
Fc1ccc2[nH]cc(-c3nc(-c4c[nH]c5c(Cl)nccc45)cs3)c2c1 | 59.9
Fc1ccc(/C=C/[C@@H]2C[C@@H](F)CCO2)cc1 | 93.8
Cc1ccccc1N1CCN(C(=S)c2ccccc2)CC1 | 98.8
N#Cc1ccc(/C=C/c2cn(-c3ccccc3)nc2-c2cccc([N+](=O)[O-])c2)cc1 | 21.6
Cc1[nH]c(C(=O)Nc2ccccc2OC2CCN(CCN3CCOCC3)CC2)c(Cl)c1Cl | 107
COc1ccc(C(O)c2cc3c(N)c(C(=O)Nc4cccc5ccccc45)sc3nc2C)cc1 (stereo not given) | 25
Cc1ccc(C(=O)c2ccc(CC(=O)N/N=C/c3cccc(O)c3O)n2C)cc1 | 46
CCC(C)(C)c1ccc(Nc2ccc(Nc3ccc(C(C)(C)CC)cc3)cc2)cc1 | 95.9
O=C(Nc1ccc(Nc2ccncc2)cc1)c1ccc(Nc2ccnc3ccc([N+](=O)[O-])cc23)cc1 | 117
CCCCNC(=O)c1ccc2c(c1)nc(-c1ccccc1)n2C1CCCCC1 | 110
Cc1ccc(NC(=O)c2cc3ccccc3cc2O)c(C)c1 | 105
CCOC(=O)C(CCN(C)C)c1ccccc1 (stereo not given) | 105
CC(O)Cc1c[nH]c(=O)[nH]c1=O (stereo not given) | 108
COCCn1cc(-c2nc(-c3c[nH]c4ncccc34)cs2)c2ccccc21 | 88.6
CC1SC(c2ccccc2O)N(NC(=O)CCC(=O)c2nc3ncccc3[nH]2)C1=O (stereo not given) | 101
COC12C=C/C(=C(/C(=O)OCCSc3ccnn3C)C(=O)CCCCCCCCC3(OC)C=C/C(=C(/C(=O)OCCSc4ccnn4C)C(=O)CCCCCCCC1)O3)O2 | 32.9
COC1C(O)CC(OC2CC(OC3CC(O[C@@H]4C(=O)c5c(cc6cc(OC7CC(OC8CC(O)C(O)C(C)O8)C(O)C(C)O7)c(C)c(O)c6c5O)CC4[C@H](OC)[C@@H](O)C(C)=O)OC(C)C3O)OC(C)C2O)OC1C (stereo not given in full) | 16.4
CNC(=O)c1cc(Oc2ccc3c(c2)sc2nc(-c4ccc(NC(=O)[C@@H](NC(=O)OC)C(C)C)cc4)cn23)ccn1 | 91.1
